Assay outcomes (PubChem)
Most compounds without a hit are left out; they make up all but 4.6% or so of the library.
TRHR agonist = qHTS for Small Molecule Agonists and Allosteric Enhancers of Human TRH Receptor: Primary Screen for Agonists; activation, % at 2 µM; AID 493084, 2011; hit rate 0.18% among 360,000; TRHR cells, calcium flux fluo-8, FDSS agonist mode; Thyrotropin-releasing hormone receptor (Homo sapiens), P34981; also: 0% is about no effect
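Read-out: compound-evoked intracellular calcium rise in TRHR cells, fluo-8 dye, kinetic FDSS fluorescence at 1 s/cycle following a 10-cycle baseline. Cells cultured overnight before dye loading (30 min–1.5 h, RT).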
D1 PAM = Potentiators of Human D1 Dopamine Receptor: qHTS; AID 504651, 2011; HEK293 TREx D1 cells, calcium flux, dopamine EC20 potentiation; potentiation, % at 10 µM; hit rate 0.036% among 360,000; in the data active = potentiation above about 30%; also: 0% is about no effect
Target sequence (P21728 whole entry, looked up): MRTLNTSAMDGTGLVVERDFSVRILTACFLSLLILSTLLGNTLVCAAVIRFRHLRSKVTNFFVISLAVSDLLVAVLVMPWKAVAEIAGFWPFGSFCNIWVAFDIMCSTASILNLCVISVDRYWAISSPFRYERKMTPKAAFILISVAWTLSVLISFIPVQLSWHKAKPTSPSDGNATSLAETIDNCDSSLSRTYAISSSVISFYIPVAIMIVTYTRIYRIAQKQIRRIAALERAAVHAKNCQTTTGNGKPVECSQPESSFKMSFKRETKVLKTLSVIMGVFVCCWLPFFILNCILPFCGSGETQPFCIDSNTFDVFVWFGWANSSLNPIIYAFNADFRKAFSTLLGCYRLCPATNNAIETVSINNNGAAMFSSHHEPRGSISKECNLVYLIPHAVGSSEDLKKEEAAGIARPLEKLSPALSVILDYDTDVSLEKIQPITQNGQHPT
D1 antagonist = Antagonist of Human D 1 Dopamine Receptor: qHTS. AID 504652, 2011. hit rate 3.2% among 360,000. HEK293 TREx D1 cells, calcium flux, dopamine EC80; hits give low values. D(1A) dopamine receptor (Homo sapiens), P21728. activity change, negative = inhibition, % at 10 µM; in the data active = activity change below about -30%; also: % is scaled to controls: 0 for no effect and ±100 for the full control effect
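Inducible Hek293 Trex D1 cells (tetracycline, overnight, 30 C). Calcium dye 30–90 min RT. Antagonist mode: EC80 dopamine added after 180 s compound read.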
D1 agonist = Allosteric Agonists of the Human D1 Dopamine Receptor: qHTS | D(1A) dopamine receptor (Homo sapiens), P21728 | HEK293 T-REx D1 cells, calcium flux, agonist mode | activation, % at 2 µM | hit rate 1% among 360,000 | AID 504660, 2011; also: 0% is about no effect
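Agonism was scored from calcium flux recorded over 180 s (1 read/s) after pintool compound addition, following a 10-cycle baseline. Cells were inducible force-coupled HEK293 TREx D1, plated overnight at 30 C and loaded with no-wash calcium dye.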
TRHR enhancer = qHTS for Small Molecule Agonists and Allosteric Enhancers of Human TRH Receptor: Primary Screen for Enhancers | Thyrotropin-releasing hormone receptor (Homo sapiens), P34981 | TRHR cells, fluo-8 calcium fluorescence, EC20 TRH enhancement | enhancement, % at 2 µM | hit rate 0.66% among 360,000 | AID 493056, 2011; in the data active = enhancement above about 30%; also: 0% is about no effect
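TRHR-expressing cells loaded with fluo-8 calcium dye were read kinetically (ex 480/em 530) during compound addition, then stimulated with an EC20 of TRH (10 nM final). Enhancement of the Gq-mediated intracellular calcium response was scored.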
* hit, by the source's call; . = not tested or not shown; ! = not active in a repeat. Rule as the data show it, unless noted: active = activation above about 30%; inactive = the rest.

SMILES	TRHR agonist	D1 PAM	D1 antagonist	D1 agonist	TRHR enhancer
Cc1ccc(Cl)cc1N1CCN(CC(=O)Nc2ccc(CN3CCCCC3)cc2)CC1	4	-8	-48*	54*	13
Cc1cc(C)c(NC(=O)Cn2c(=O)n(CCC(C)C)c(=O)c3cccnc32)c(C)c1	1	-3	1	2	14
CC(=O)Nc1ccc(S(=O)(=O)N2CCC(c3ccncc3)CC2)cc1	0	0	-37*	9	-1
CCc1ccc(N=C2NC(=O)/C(=C/c3cc(OC)c(OC)c(OC)c3)S2)cc1	0	-4	-26	3	0
CCOC(=O)c1c(NC(=O)/C=C/c2ccc(C)cc2)sc(C(C)=O)c1C	-1	-3	-32*	-1	-2
CC(OC(=O)c1ccc2c(=O)n3c(nc2c1)CCCCC3)C(=O)Nc1ccc(Cl)cn1 (centres undefined)	-1	-3	-2	0	-6
CC(C)COc1ccc(C(=O)N(Cc2ccc(N(C)C)cc2)Cc2ccco2)cc1	0	0	-6	-1	1
COc1ccc2[nH]c3c(NCc4ccco4)ncnc3c2c1	0	-5	-17	3	1
COc1ccc(C(=O)Nc2ccc(NC(=O)c3cccs3)cn2)cc1	1	-8	-35*	17	4
COc1ccc(OCC(=O)Nc2c(C(=O)N3CCN(C)CC3)oc3ccccc23)cc1	0	-18	-33*	4	2
CCOC(=O)N1CCN(C(=O)CS(=O)(=O)Cc2nc(-c3ccccc3C)oc2C)CC1	-1	0	-9	2	-1
COCCCNC(=O)N1CCN(c2nnc(C)c3c(C)n(-c4ccc(Cl)cc4)nc23)CC1	0	-4	-16	0	-4
COc1ccc(OC)c(NC(=O)Cn2cc(C(=O)c3cccs3)c3ccccc32)c1	0	4	-34*	1	7
Cc1[nH]cc(Br)c(=O)c1Oc1ncc(C(F)(F)F)cc1Cl	0	-8	-35*	2	-7
COc1ccc(-c2cc3nc(-c4ccc(Br)cc4)cc(C(F)(F)F)n3n2)cc1	-1	1	-17	-1	-1
Cc1ccnc(N=Cc2nc(-c3ccccc3Br)oc2O)c1	0	0	7	-2	8
O=C(C/C=N\OCc1ccc([N+](=O)[O-])cc1)Nc1ccc(Cl)cc1	0	-7	-30*	19	-5
C=C(C)Cn1c(SCC(=O)Nc2cccc(C)c2)nc2sc3c(c2c1=O)CCCC3	-2	-3	19	3	-5
CC(C)(C)OC(=O)N1CCC(c2c(C(=O)N3CCN(C(=O)c4ccco4)CC3)cnn2-c2cccc(F)c2)CC1	1	0	-28	0	5
Nn1c(SCC(=O)N2CCc3ccccc3C2)nnc1-c1cccs1	-1	-1	20	0	3
CCn1cc(C(=O)NCCCOC)c(=O)c2cc(S(=O)(=O)N(C)C3CCCCC3)ccc21	0	1	8	0	4
CCCn1ncc(CN2CCN(Cc3ccc(C)o3)C(CCO)C2)c1C (centres undefined)	-1	-11	5	2	6
CN(C)CCNc1ccc(Cl)cc1[N+](=O)[O-]	0	2	-15	6	0
COC(=O)CN1C(C(=O)c2ccccc2)=C(OC(=O)c2ccc(F)cc2)c2ccccc2S1(=O)=O	1	-1	-78*	0	-8
COc1ccc(OC)c(NC(=S)N2CCCC2)c1	0	-3	2	1	9
SMILES	TRHR agonist	D1 PAM	D1 antagonist	D1 agonist	TRHR enhancer
CN1CCN(C(=O)c2ccc(CS(=O)Cc3ccc(Cl)cc3)o2)CC1 (centres undefined)	1	0	-34*	3	-1
COC(=O)c1c(/N=C/N(C)C)sc2c1CCN(c1ncc(C(F)(F)F)cc1Cl)C2	0	-14	-31*	23	3
COc1ccc(OCC(=O)N2CCC(c3nc4ccccc4s3)CC2)cc1	0	-1	-11	5	-1
O=C(CN1CCN(Cc2ccccc2Cl)C1=O)NCCc1ccc(Cl)cc1	-1	-1	-33*	3	-8
O=C(NCc1ccccc1F)C1CCCN(c2cnccn2)C1 (centres undefined)	-1	0	-35*	2	2
Cc1ccc(C2C=C(c3ccccc3OC(F)F)Nc3ncnn32)cc1 (centres undefined)	0	8	10	2	-5
Cc1ccc(Oc2ccc(NC(=O)c3ccco3)cc2)cc1	-2	-11	-47*	19	4
NC(=O)c1oc2ccccc2c1NC(=O)CN1CCCCC1	0	-8	-12	-1	-8
CC(=O)NCc1nc2cccnc2n1Cc1ccccc1	0	2	-32*	0	-1
Cc1ccc(S(=O)(=O)c2c(Nc3cc(C)ccc3C)sc(C(=O)c3ccc4c(c3)OCO4)c2N)cc1	-1	8	8	84*	24
Cc1ccc(CNC(=O)CSCc2ccccc2C)cc1	1	0	0	4	-2
Nc1nc(C(F)(F)F)c(Br)c(=O)n1N	1	-5	-30*	1	-24
CCOC(=O)c1ccc(NC(=O)c2oc3c(c2C)-c2nn(Cc4ccccc4Cl)cc2CC3)cc1	0	1	0	3	-6
CC(C)(C)N(Cc1ccccc1)C(=O)CN1C(=O)NC2(CCCCCC2)C1=O	0	.	-75*	1	6
O=C(CCCOc1ccccc1)N1CCc2ccccc2C1	0	-2	-5	0	0
COc1ccc(-c2nc3cc(C)ccn3c2NCc2ccc3c(c2)OCO3)cc1	0	0	-31*	3	-3
COCCNC(=O)c1c(NC(=O)c2cc(=O)c3cc(Cl)ccc3o2)sc2c1CCCC2	0	0	20	1	-1
